Test results as given in PubChem BioAssay (NCI).
Compounds without any hit were thinned out: in the full panel of roughly 79,000, 15% have a hit. Active and inactive are the calls of the source. Cut-off read from the data, not from the text of the source: active = growth inhibition above about 70%; inactive = the rest.

Test: NCI Yeast Anticancer Drug Screen. Data for the cln2 rad14 strain (AID 165);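 note: 0% = growth equal to vehicle treated cultures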
Conditions: S. cerevisiae cln2 rad14 strain, at 5.0 µM (retest, dose inferred, filed as 0.5), stronger effect = higher value
Method in brief: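 The screen exposed genetically defined yeast (cln2 rad14) to test compounds and scored growth inhibition relative to vehicle-treated controls.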

Row | Structure (SMILES) | growth inhibition
1 | CC12CCC(=O)C=C1CCC1C2CCC2(C)C(O[Si](C)(C)OC3CCC4C5CCC6=CC(=O)CCC6(C)C5CCC34C)CCC12 (stereo not given) | 1% (inactive)
2 | CC1=C[C@H]2O[C@H]3C[C@H]4OC(=O)/C=C\C=C\C(=O)OCC[C@@H](C)[C@H](O)C(=O)OC[C@@]2(CC1)[C@@]4(C)[C@]31CO1 | 98% (active)
3 | CCCCCCCC[As](C)(=O)O | -72% (inactive)
4 | OC1C2[C@@H](O)CCCN2C[C@@H](O)[C@H]1O (stereo not given in full) | 5% (inactive)
5 | COC1(O[C@H]2CC[C@H]3[C@@H]4CCC5=CC(=O)CC[C@]5(C)[C@H]4CC[C@]23C)CCCCC1 | 1% (inactive)
6 | O=[N+]([O-])c1ccc(CS(=O)(=O)C(Cl)(Cl)Cl)o1 | 3% (inactive)
7 | CC([CH2][Hg][Cl])c1ccccc1 (stereo not given) | 99% (active)
8 | CC(C)CC[CH2][Pb]([CH2]CCC(C)C)([CH2]CCC(C)C)[O]C(=O)C(Cl)(Cl)Cl | -1% (inactive)
9 | COC1OC(OC)[CH]([Hg][Cl])C1OC (stereo not given) | 99% (active)
10 | S=C=[N][Sn]([N]=C=S)([c]1ccccc1)[c]1ccccc1.c1ccc2nc(-c3ccc4ccccc4n3)ccc2c1 | 51% (inactive)
11 | CSCCC([NH-])C(=O)O.CSCCC([NH-])C(=O)O.[Zn+2] (stereo not given) | 4% (inactive)
12 | C[PH+](C)C.C[PH+](C)C.[Au] | 18% (inactive)
13 | O=C(O)C(Br)C(Br)C(=O)O.[Ag] (stereo not given) | 97% (active)
14 | CCC1CN1P(=O)(Oc1ccccc1)N1CC1CC (stereo not given) | -11% (inactive)
15 | CCCCCc1cc(O)c(CCCC)c(O)c1 | -47% (inactive)
16 | N#CC(Cl)(Cl)CCl | -5% (inactive)
17 | O=C(Cc1c2ccccc2cc2c1ccc1ccccc12)N(CCCl)CCCl | 5% (inactive)
18 | CC[C@@]1(O)C(=O)OCc2c1cc1n(c2=O)Cc2cc3c(OC)cccc3nc2-1 | 55% (inactive)
19 | CCOC(=O)NP(=O)(NNc1ccccc1)NNc1ccccc1 | 84% (active)
20 | C=C1C(=O)O[C@@H]2C[C@@H](C)[C@@H]3C=CC(=O)[C@@]3(C)[C@@H](O)[C@H]12 | 11% (inactive)

Row | Structure (SMILES) | growth inhibition
21 | O=C(O)C(F)(F)F.[Ag] | 99% (active)
22 | O=C(CBr)Nc1ccccc1 | 25% (inactive)
23 | C1=C[N-]c2c3c(ccc2=C1)=CC=C[N-]3.C1=C[N-]c2c3c(ccc2=C1)=CC=C[N-]3.F[P-](F)(F)(F)(F)F.[Cu+2] | 51% (inactive)
24 | O=[N+]([O-])/C=C/c1ccccc1Cl | 68% (inactive)
25 | CCOP(=S)(OCC)SSSP(=S)(OCC)OCC | 5% (inactive)
26 | CCOC(=O)c1ccc(N=Cc2ccc(N(CCCl)CCCl)cc2C)cc1 | -8% (inactive)
27 | COc1ccc2c(c1)CCC(N1CCCC(=O)C1)C2 (stereo not given) | 11% (inactive)
28 | CCCCCCC(=O)[O][Hg][c]1ccccc1 | 99% (active)
29 | CCC[CH2][Sn]1([CH2]CCC)[O]C(=O)c2cccnc2[S]1 | 31% (inactive)
30 | C[AsH](C)CC[AsH](C)C.C[AsH](C)CC[AsH](C)C.C[AsH](C)CC[AsH](C)C.[Ni] | 74% (active)
31 | O=c1[nH]c2ccccc2n1C1CCN(CCCC(c2ccc(F)cc2)c2ccc(F)cc2)CC1 | -7% (inactive)
32 | O=[C-]c1ccccc1[C-]=O.[Pd+2].c1ccc([PH+](c2ccccc2)c2ccccc2)cc1.c1ccc([PH+](c2ccccc2)c2ccccc2)cc1 | 5% (inactive)
33 | c1ccc(C(c2ccccc2)c2cccnc2)cc1 | 55% (inactive)
34 | C#CC[As+](c1ccccc1)(c1ccccc1)c1ccccc1 | 37% (inactive)
35 | CC[CH2][Pb]([CH2]CC)([CH2]CC)[O]C(C)=O | 73% (active)
36 | CC[PH+](CC)CC.[Cl][Au] | 92% (active)
37 | CN(C)[PH+](N(C)C)N(C)C.CN(C)[PH+](N(C)C)N(C)C.[C-]#[O+].[C-]#[O+].[C-]#[O+].[C-]#[O+].[C-]#[O+].[C-]#[O+].[Co].[Co].[Hg] | -3% (inactive)
38 | CC1=C(N2CC2)C(=O)c2nc3n(c2C1=O)CCC3OC(=O)CCl (stereo not given) | 5% (inactive)
39 | [N-]=[N+]=Nc1c([N+](=O)[O-])c(=O)n2c3c(cccc13)CCC2 | 18% (inactive)
40 | CCC[CH2][Sn]1([CH2]CCC)[O]CC(CN2CCCCC2)[O]1 (stereo not given) | 22% (inactive)

Same assay, conditions: S. cerevisiae cln2 rad14 strain, at 50.0 µM (retest, dose inferred, filed as 5.0), stronger effect = higher value

Row | Structure (SMILES) | growth inhibition
41 | CC12CCC(=O)C=C1CCC1C2CCC2(C)C(O[Si](C)(C)OC3CCC4C5CCC6=CC(=O)CCC6(C)C5CCC34C)CCC12 (stereo not given) | 33% (inactive)
42 | CC1=C[C@H]2O[C@H]3C[C@H]4OC(=O)/C=C\C=C\C(=O)OCC[C@@H](C)[C@H](O)C(=O)OC[C@@]2(CC1)[C@@]4(C)[C@]31CO1 | 98% (active)
43 | CCCCCCCC[As](C)(=O)O | -59% (inactive)
44 | OC1C2[C@@H](O)CCCN2C[C@@H](O)[C@H]1O (stereo not given in full) | 20% (inactive)
45 | COC1(O[C@H]2CC[C@H]3[C@@H]4CCC5=CC(=O)CC[C@]5(C)[C@H]4CC[C@]23C)CCCCC1 | -4% (inactive)
46 | O=[N+]([O-])c1ccc(CS(=O)(=O)C(Cl)(Cl)Cl)o1 | 99% (active)
47 | CC([CH2][Hg][Cl])c1ccccc1 (stereo not given) | 99% (active)
48 | CC(C)CC[CH2][Pb]([CH2]CCC(C)C)([CH2]CCC(C)C)[O]C(=O)C(Cl)(Cl)Cl | 95% (active)
49 | COC1OC(OC)[CH]([Hg][Cl])C1OC (stereo not given) | 99% (active)
50 | S=C=[N][Sn]([N]=C=S)([c]1ccccc1)[c]1ccccc1.c1ccc2nc(-c3ccc4ccccc4n3)ccc2c1 | 99% (active)
51 | CSCCC([NH-])C(=O)O.CSCCC([NH-])C(=O)O.[Zn+2] (stereo not given) | -6% (inactive)
52 | C[PH+](C)C.C[PH+](C)C.[Au] | 32% (inactive)
53 | O=C(O)C(Br)C(Br)C(=O)O.[Ag] (stereo not given) | 99% (active)
54 | CCC1CN1P(=O)(Oc1ccccc1)N1CC1CC (stereo not given) | -7% (inactive)
55 | CCCCCc1cc(O)c(CCCC)c(O)c1 | 32% (inactive)
56 | N#CC(Cl)(Cl)CCl | 33% (inactive)
57 | O=C(Cc1c2ccccc2cc2c1ccc1ccccc12)N(CCCl)CCCl | 95% (active)
58 | CC[C@@]1(O)C(=O)OCc2c1cc1n(c2=O)Cc2cc3c(OC)cccc3nc2-1 | 74% (active)
59 | CCOC(=O)NP(=O)(NNc1ccccc1)NNc1ccccc1 | 99% (active)
60 | C=C1C(=O)O[C@@H]2C[C@@H](C)[C@@H]3C=CC(=O)[C@@]3(C)[C@@H](O)[C@H]12 | 14% (inactive)

Row | Structure (SMILES) | growth inhibition
61 | O=C(O)C(F)(F)F.[Ag] | 99% (active)
62 | O=C(CBr)Nc1ccccc1 | 99% (active)
63 | C1=C[N-]c2c3c(ccc2=C1)=CC=C[N-]3.C1=C[N-]c2c3c(ccc2=C1)=CC=C[N-]3.F[P-](F)(F)(F)(F)F.[Cu+2] | 98% (active)
64 | O=[N+]([O-])/C=C/c1ccccc1Cl | 98% (active)
65 | CCOP(=S)(OCC)SSSP(=S)(OCC)OCC | 20% (inactive)
66 | CCOC(=O)c1ccc(N=Cc2ccc(N(CCCl)CCCl)cc2C)cc1 | -15% (inactive)
67 | COc1ccc2c(c1)CCC(N1CCCC(=O)C1)C2 (stereo not given) | 38% (inactive)
68 | CCCCCCC(=O)[O][Hg][c]1ccccc1 | 99% (active)
69 | CCC[CH2][Sn]1([CH2]CCC)[O]C(=O)c2cccnc2[S]1 | 94% (active)
70 | C[AsH](C)CC[AsH](C)C.C[AsH](C)CC[AsH](C)C.C[AsH](C)CC[AsH](C)C.[Ni] | 97% (active)
71 | O=c1[nH]c2ccccc2n1C1CCN(CCCC(c2ccc(F)cc2)c2ccc(F)cc2)CC1 | -4% (inactive)
72 | O=[C-]c1ccccc1[C-]=O.[Pd+2].c1ccc([PH+](c2ccccc2)c2ccccc2)cc1.c1ccc([PH+](c2ccccc2)c2ccccc2)cc1 | 40% (inactive)
73 | c1ccc(C(c2ccccc2)c2cccnc2)cc1 | 97% (active)
74 | C#CC[As+](c1ccccc1)(c1ccccc1)c1ccccc1 | 95% (active)
75 | CC[CH2][Pb]([CH2]CC)([CH2]CC)[O]C(C)=O | 100% (active)
76 | CC[PH+](CC)CC.[Cl][Au] | 99% (active)
77 | CN(C)[PH+](N(C)C)N(C)C.CN(C)[PH+](N(C)C)N(C)C.[C-]#[O+].[C-]#[O+].[C-]#[O+].[C-]#[O+].[C-]#[O+].[C-]#[O+].[Co].[Co].[Hg] | 2% (inactive)
78 | CC1=C(N2CC2)C(=O)c2nc3n(c2C1=O)CCC3OC(=O)CCl (stereo not given) | 31% (inactive)
79 | [N-]=[N+]=Nc1c([N+](=O)[O-])c(=O)n2c3c(cccc13)CCC2 | 84% (active)
80 | CCC[CH2][Sn]1([CH2]CCC)[O]CC(CN2CCCCC2)[O]1 (stereo not given) | 91% (active)
